Structures are written as SMILES. Among all 320,000 compounds or so, about 22,000 (6.9%) were called active. Another 27% or so got no clear call; they are omitted. The call rests on the fitted dose curve; in most records, active means well fitted inhibition curve with a large enough effect; inconclusive means small, poorly fitted or top-dose-only effect, or another doubt; inactive means no such curve, though single readings can be large or run the other way. Shown is part of a subset that was picked to be rich in actives. Where a call stands in place of a potency, no number is given. Where a SMILES comes first, the peptide text is derived from it. [ ]: non-standard residue; d: D form. The star is where a group is joined. PhAc = O=C(Cc1ccccc1)*
Potency means the concentration at half of the fitted maximal effect.

This assay in a line: Primary qHTS for delayed death inhibitors of the malarial parasite plastid, 96 hour incubation. The note with it: P. falciparum luciferase reporter growth; series mostly up to 28.7 µM. In outline: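 Compounds incubated with erythrocytes infected by luciferase-expressing P. falciparum (2% hematocrit, 0.05% parasitemia final) for 96 hours, 37 C in 5% CO2. Growth inhibition scored as decreased luciferase luminescence.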
(In general: qHTS replaces the single test concentration by a dilution series.)
In the case of `O=C(NCc1ccncc1)C1CCCN(S(=O)(=O)c2ccc(Br)cc2)C1` (centres undefined), the Potency result is “inactive”.
As for `COc1ccc(/C=C(\NC(=O)c2ccccc2)C(=O)NCCN2CCOCC2)cc1OC`, the Potency entry was “inactive”.
With `COc1cc(C(=O)NC(=S)NCc2ccco2)cc(OC)c1OC` the entry was “inactive”; with `CCOC(=O)N1CCN(Cc2nc3cc(NC(=O)CC)ccc3n2CC)CC1`, “inactive”.
With `Cc1cc(-c2ccc(S(=O)(=O)N3CCN(c4cccc(C(F)(F)F)c4)CC3)s2)on1` the figure was 13.1 µM (active); with `Cc1ccn2c(=O)nc(SCC(=O)NCc3ccc(F)cc3)nc2c1`, “inactive”.
With `c1ccc(-c2cc3c(NCC4COc5ccccc5O4)ncnc3s2)cc1` (centres undefined), the Potency was 10.4 µM (active).
As for `CCN(CC)S(=O)(=O)c1ccc(N2CCOCC2)c(C(=O)O)c1`, the entry is “inactive”; as for `Cc1ccccc1N1CCN(CCCOc2ccc3c(C)cc(=O)oc3c2)CC1`, “inactive”.
As for `CCCn1c(CCNc2nc(-c3ccc(OC)cc3)cs2)nc2ccccc21`, the figure is 11.7 µM (active).
As for `CN(C)CCN(C(=O)C1=COCCO1)c1nc2ccc(Cl)cc2s1`, the entry is “inactive”; as for `Fc1ccc(/C=N/n2c(COc3ccccc3)n[nH]c2=S)cc1`, “inactive”.
On to `Cc1cc(C)c(-c2csc(NC(=O)CCCc3nc4ccccc4c(=O)[nH]3)n2)c(C)c1`, for which the Potency is 0.329 µM (active).
Take `O=C(Nc1cccc(-c2cscn2)c1)C1CCN(Cc2ccsc2)CC1`: the Potency entry was “inactive”.
As for `O=C(CCc1nc(-c2ccccc2)no1)Nc1cccc(C(=O)NC2CC2)c1`, the entry is “inactive”.
As for `COc1ccc(C(=O)Nc2ccc(C3(C#N)CCCC3)cc2)cc1OC`, the entry is “inactive”.
As for `COc1cc(C(C(=O)NC2CCCC2)N(C(=O)c2ccco2)c2ccccc2C(C)=O)cc(OC)c1OC` (centres undefined), the entry is “inactive”; as for `Cc1ccc(NS(=O)(=O)c2c(C)[nH]c(C)c2C(=O)N2CCCCC2)c(C)c1`, “inactive”.
Consider `CCOC(=O)c1c(-c2ccccc2)csc1NC(=S)NC(=O)c1ccccc1`, for which the Potency result is “inactive”.
With `COc1ccc2[nH]c(=O)c(CN(CC3CCCO3)C(=O)Nc3ccccc3)cc2c1` (centres undefined) the entry was “inactive”; with `CN(C)CCCSc1ccccc1NC(=O)/C=C/c1ccccc1`, 12 µM (active).
With `CCCC(=O)Nc1ncnc2c1ncn2[C@@H]1O[C@@H]2OP(=O)(O)OC[C@H]2[C@H]1OC(=O)CCC` the entry was “inactive”; with `CCOc1ccc(NC(=S)N2CCC(NC(=O)c3ccccc3)CC2)cc1`, “inactive”; with `O=C(CCc1ccccc1)Nc1cccc(-c2nnc(-c3ccco3)o2)c1`, “inactive”.
With `CC(C)C[C@@H](NC(=O)[C@H]1CCCN1C(=O)Cc1ccccc1)C(N)=O` (PhAc-[dP]-[dL]-NH2) the entry was “inactive”; with `CC(C)C[C@H](NC(=O)N1CCn2c1nc1ccccc12)C(=O)NC1CC1`, “inactive”; with `O=C(O)C(c1ccccc1)C1(O)CCCCC1` (centres undefined), “inactive”.
With `O=C(c1ccc(Br)o1)N1CCN(CCOc2ccccc2)CC1`, the Potency entry was “inactive”.
With `CC(=O)c1ccc(NC(=O)C2CCCN2S(=O)(=O)c2cccs2)cc1` (centres undefined) the entry was “inactive”; with `CCc1nn(CC(=O)N2CCN(CC)CC2)c(=O)c2cccn12`, “inactive”.
As for `Cc1ccc2c(c1)N(CC(=O)N1CCCC(C)C1)C(=O)CO2` (centres undefined), the entry is “inactive”; as for `O=C(COC(=O)Cc1ccccc1F)NCCc1ccccc1`, “inactive”; as for `CCOC(=O)c1cc2c(nc1NC(=S)Nc1ccccc1)CC(C)(CC)OC2` (centres undefined), 13.1 µM (active).
As for `Cc1ccccc1NC(=O)C1CCCN(C(=O)NCc2ccccc2)C1` (centres undefined), the entry is “inactive”; as for `COc1ccc(NC(=O)c2cnc(NS(=O)(=O)c3ccccc3)nc2)cc1`, “inactive”; as for `COc1ccc(C(=O)NNS(=O)(=O)c2ccc(C)cc2)cc1`, “inactive”.
For `O=C(NC1CCCC1)c1cc(-c2ccccc2)on1`, the Potency result is “inactive”.
With `Cc1ccc(S(=O)(=O)N2CCN(C(=O)N3CCOCC3)CC2)c(C)c1` the entry was “inactive”.
As for `O=C(CCSc1ccccc1)N1CCN(c2ccccc2F)CC1`, the entry is “inactive”.
In the case of `COc1ccc(-n2ncc3c(N4CCCc5ccccc54)ncnc32)cc1`, the Potency is 13.1 µM (active).
With `Cc1cnc(C(=O)Oc2cccc(Cl)c2Cl)cn1` the entry was “inactive”.
With `Cc1occc1-c1nnc(SCC(=O)NC2CCCCC2)o1` the entry was “inactive”; with `CCN(CC(=O)Nc1c(F)cccc1F)C(=O)CN1c2cccc3cccc(c23)S1(=O)=O`, “inactive”.
With `CCN1C(=NCC(C)C)N[C@@H](CCc2ccccc2)[C@H](C(=O)NCC(C)C)[C@H]1C` the entry was “inactive”.
For the compound `CCOC(=O)NN1C(=O)c2ccccc2NC1c1cccc(O)c1` (centres undefined), the Potency entry was “inactive”.
As for `CC(C)OC(=O)c1sc2nc3c(cc2c1N)C(=O)CCC3`, the figure is 5.22 µM (active); as for `O=C(OC1CCOC1=O)c1cccc(S(=O)(=O)Nc2ccc(F)cc2)c1` (centres undefined), “inactive”.
As for `NS(=O)(=O)c1ccc(CCNC(=O)NC2CCCCC2)cc1`, the entry is “inactive”; as for `O=C1[C@H]2[C@@H](c3ccc(F)cc3)N3C(=O)N(c4ccc(C(F)(F)F)cc4)C(=O)[C@@]3(Cc3ccccc3)[C@H]2C(=O)N1C1CCCCC1`, 5.22 µM (active).
With `O=C(CCc1ccccc1)Nc1ccnn1C1CCN(Cc2ccc(OCCO)cc2)CC1` the entry was “inactive”; with `COc1cccc(N2CC(NC(=O)c3ccc4ccccc4c3)CC2=O)c1` (centres undefined), “inactive”; with `CCC(C)n1c(-c2cc(OC)c(OC)c(OC)c2)nc2nc3ccccc3nc21` (centres undefined), 5.86 µM (active).
Regarding `CCOC(=O)c1cc(NC(=O)SCC(=O)O)c(C)nc1C`, the Potency was 7.38 µM (active).
With `Cc1nc2c(-c3ccc(F)cc3)c(C)nn2c(C)c1CCC(=O)N1CCN(c2ccccn2)CC1` the figure was 7.38 µM (active).
With `CCOc1ccc2nc(Cl)c(C3CC(c4ccccc4)=NN3C(=O)c3cccs3)cc2c1` (centres undefined) the figure was 8.28 µM (active); with `COc1ccc(OCCCC(=O)OC(C)C(=O)Nc2ccccc2[N+](=O)[O-])cc1` (centres undefined), “inactive”; with `O=C(NCc1cccnc1)Nc1cccc(NC(=O)NCc2cccnc2)c1F`, “inactive”.
Take `O=C1[C@H]2[C@@H](c3ccc(Cl)cc3)N3C(=O)N(c4cccc(F)c4)C(=O)[C@@]3(Cc3ccccc3)[C@H]2C(=O)N1C1CCCCC1`: the Potency was 8.28 µM (active).
As for `CN(Cc1ccc(F)cc1Cl)S(=O)(=O)c1cccs1`, the entry is “inactive”; as for `Cc1[nH]c2ccccc2c1C(=O)CN1CC(C)CC(C)C1` (centres undefined), “inactive”.
As for `C/C(=N/Nc1ccc(Cl)cc1)c1cnnc(-c2ccccc2)n1`, the figure is 0.522 µM (active); as for `CC1CC(C)CN(CCCNC(=O)Cn2ncc3c([nH]c4ccccc43)c2=O)C1` (centres undefined), “inactive”; as for `CC1CCC(NC(=O)C2c3ccccc3C(=O)N2Cc2ccc3c(c2)OCO3)CC1` (centres undefined), “inactive”.
Regarding `COc1cc(OC)cc(C(=O)Nc2ccc(S(=O)(=O)Nc3cc(C)on3)cc2)c1`, the Potency entry is “inactive”.
Turning to `COc1ccccc1N1CCN(C(=O)C2Cc3ccccc3CN2C(=O)c2ccco2)CC1` (centres undefined), the Potency result is “inactive”.
As for `COc1ccc2c(c1)c(C(=O)N/N=C/c1cccs1)c(C)n2C`, the entry is “inactive”.
With `Cc1c(NC(=O)c2c([N+](=O)[O-])cnn2C)c(=O)n(-c2ccccc2)n1C` the entry was “inactive”; with `Fc1ccccc1C(c1nnnn1Cc1ccc2c(c1)OCO2)N1CCN(Cc2ccccc2)CC1` (centres undefined), 1.85 µM (active).
`COc1ccc(S(=O)(=O)N2CCC(C(=O)NCc3ccco3)CC2)cc1C`: the Potency was 5.22 µM (active).
With `CC(NS(=O)(=O)c1ccccc1)c1n[nH]c(=S)n1-c1ccccc1` (centres undefined) the entry was “inactive”; with `O=C(CCN1CCN(C/C=C/c2ccccc2)CC1)Nc1ccccc1Cl`, “inactive”; with `O=C1CN(C(=O)c2cc(F)cc(F)c2)c2ccccc2N1`, “inactive”.
As for `Brc1ccc(OCCn2ccnc2)cc1`, the entry is “inactive”; as for `Cn1c(=NC(=O)CSCC(=O)N2CCCCC2)sc2ccccc21`, “inactive”; as for `Cc1cccc(N2C(=O)N3[C@H](c4ccc(F)cc4)[C@@H]4C(=O)N(C5CCCCC5)C(=O)[C@@H]4[C@]3(Cc3ccccc3)C2=O)c1`, 13.1 µM (active).
With `COc1ccc(CCNC(=O)CCCCCNC(=O)N2CCn3c2nc2ccccc23)cc1OC` the figure was 14.7 µM (active); with `CN1CCN(C2=NCCO2)CC1`, “inactive”; with `CSc1ncccc1C(=O)Nc1ccc2c(c1)OCO2`, “inactive”.
For the compound `S=C(NCc1ccco1)NCc1ccccc1Cl`, the Potency result is “inactive”.
As for `CCN1CCN(Cc2c(O)ccc3c(=O)c(-c4ccc(OC)c(OC)c4)c(C(F)(F)F)oc23)CC1`, the entry is “inactive”; as for `CCOc1cc(C2C(C(=O)OC(C)C)=C(C)NC3=C2C(=O)CCC3)cc([N+](=O)[O-])c1O` (centres undefined), “inactive”.
As for `O=C(COC(=O)c1ccccc1)c1ccc2c(c1)OCCO2`, the entry is “inactive”; as for `CCOC(=O)c1c(C)[nH]c(C(=O)NCc2ccccc2OC)c1C`, “inactive”.
As for `O=C(C1CCN(Cc2ccc(Cl)cc2)CC1)N1CCN(Cc2ccc3c(c2)OCO3)CC1`, the entry is “inactive”; as for `CCCOC(=O)C1=C(C)NC2=C(C(=O)C(C(=O)OC)C(C)C2)C1c1ccc(N(C)C)cc1` (centres undefined), “inactive”.
As for `COc1ccccc1CCC(=O)OCC(=O)N1CCN(S(=O)(=O)c2ccc(C)cc2C)CC1`, the Potency result was “inactive”.
For `O=C(COC(=O)c1ccccc1F)Nc1cc(S(=O)(=O)N2CCOCC2)ccc1N1CCCC1`, the Potency entry was “inactive”.
As for `Cc1ccc(S(=O)(=O)N(C)C)cc1NC(=O)c1ccc(-n2cncn2)c([N+](=O)[O-])c1`, the entry is “inactive”.
As for `Cc1nc(N)nc(SCc2ccc([N+](=O)[O-])cc2)c1N`, the entry is “inactive”; as for `Cc1ccc(C(=O)N/C(=C\c2cn(S(=O)(=O)N(C)C)c3ccccc23)C(=O)N2CCCC2)cc1`, “inactive”.
`COc1ccc(-n2nnnc2CNC(=O)c2ccc3ccccc3c2)cc1`: the Potency result is “inactive”.
With `CCOC(=O)c1ccccc1NC(=O)CSc1nc2ccccc2c(=O)[nH]1` the entry was “inactive”.
As for `Cc1cc(C(=O)Nc2nnc(C3CC3)s2)c(C)s1`, the entry is “inactive”; as for `CN(C)S(=O)(=O)c1cccc(C(=O)OCC(=O)N2CCCC2=O)c1`, “inactive”.

The record behind these values is PubChem BioAssay AID504834 (National Center for Advancing Translational Sciences (NCATS), 2011).
